Artemis inh: Artemis (human) endonuclease inhibition. inhibition, % at 10 µM. recombinant Artemis, quenched FAM hairpin cleavage fluorescence. actives 0.78% (n = 30,000). AID 686954. Q96SD1;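 active means at 10 µM dose, at least 30% inhibition, measured as corrected fluorescence normalized to stimulator and neutral control wells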
Target sequence (Q96SD1 whole entry, looked up): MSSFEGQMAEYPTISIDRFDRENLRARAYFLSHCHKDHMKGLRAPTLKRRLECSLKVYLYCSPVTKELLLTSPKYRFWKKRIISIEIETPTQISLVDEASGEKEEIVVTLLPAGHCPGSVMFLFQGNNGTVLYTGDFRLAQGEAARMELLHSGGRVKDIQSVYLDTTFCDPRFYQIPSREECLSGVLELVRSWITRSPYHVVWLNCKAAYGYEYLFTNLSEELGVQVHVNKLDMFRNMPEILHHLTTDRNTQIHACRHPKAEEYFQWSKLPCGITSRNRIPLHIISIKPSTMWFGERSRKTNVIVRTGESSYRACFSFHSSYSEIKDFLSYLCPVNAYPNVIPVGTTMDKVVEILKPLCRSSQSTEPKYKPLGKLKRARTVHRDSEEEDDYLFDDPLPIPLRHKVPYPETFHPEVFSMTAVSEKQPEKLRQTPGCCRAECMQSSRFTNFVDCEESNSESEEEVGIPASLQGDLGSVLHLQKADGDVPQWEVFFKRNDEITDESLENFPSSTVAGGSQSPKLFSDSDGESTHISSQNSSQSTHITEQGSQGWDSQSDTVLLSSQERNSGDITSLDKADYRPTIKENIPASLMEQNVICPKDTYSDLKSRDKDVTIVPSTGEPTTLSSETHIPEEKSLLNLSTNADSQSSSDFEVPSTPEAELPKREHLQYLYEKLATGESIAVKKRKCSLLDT
Numbers without * were called inactive. This is one part of a sample in which hits are shown more often than they occur.

SMILES	Artemis inh
Cc1ccc(NC(=O)C2CCN(S(=O)(=O)c3c(C)n[nH]c3C)CC2)nc1	-3.8
Cc1nc2c(c(=O)n1CCC1=CCCCC1)c1nc3ccccc3nc1n2/N=C/c1ccco1	41.1*
CCCC(=O)Nc1ccc(N2CCOCC2)cc1	-12.5
CCCCn1c2nc3ccccc3nc2c2c(=O)n(CCC)cnc21	6.7
CCOC(=O)/C(C#N)=C1/C=Cc2ccccc2N1CC	0.2
COc1cc(CNCCc2c[nH]c3ccccc23)ccc1OCc1ccc(F)cc1	10.5
O=C(Nc1ccc(N2CCCC2)cc1)C(c1ccccc1)c1ccccc1	51.7*
Cc1nn(-c2ccccc2)c(C)c1/C=N\NS(=O)(=O)c1ccc(Cl)cc1	0.7
CCOc1ccc(/C=N/NC(=O)COc2ccccc2-c2ccccc2)cc1	17.5
COc1ccc(-c2ccc(C#N)c(SCC(=O)Nc3sc4c(c3C#N)CCC4)n2)cc1	15.4
CC1CCCC(C)N1C(=O)CSc1nnc(C2CCCCC2)o1 (stereo not drawn)	0.1
COc1ccc(CN2C(=O)c3ccccc3C(/C=N\OCc3ccc(C)cc3)C2=O)cc1 (stereo not drawn)	14.1
COc1cccc(-c2cc(C(F)(F)F)n3ncc(C(=O)O)c3n2)c1	-2.4
O=C(CSc1nccn1-c1ncc(C(F)(F)F)cc1Cl)c1ccc(Cl)cc1	8.9
COc1ccc(-c2nc(N)nc(C)c2Oc2ccccc2Br)c(O)c1	7.6
CCn1c(SCC(=O)Nc2oc(-c3ccccc3)c(-c3ccccc3)c2C#N)nnc1-c1ccncc1	31.4*
Nc1ccc2c(c1)C(=O)C(=O)c1ccccc1-2	71.1*
O=S(=O)(NC1CCCCC1)c1ccc(Br)cc1	-0.8
Cc1cccc(-n2cnc3c(c2=O)c2nc4ccccc4nc2n3Cc2ccco2)c1	15.8
CCCCN(CC)S(=O)(=O)c1ccc(C(=O)Nc2nnc(-c3ccccc3Cl)o2)cc1	10.5
N#CC(C#N)=c1ccc2c(c1)NC1(CCCCC1)N=2	6.5
N#Cc1c(NC(=O)CSc2ccccn2)oc(-c2ccccc2)c1-c1ccccc1	8.8
N#CCCn1ncn(-c2ccccc2)c1=S	-0.2
O=C(c1ccco1)N1CCN(C(c2ccccc2)c2nnnn2C2CCCC2)CC1 (stereo not drawn)	-1.6
COC(=O)C(NC=O)C(O)(Cc1ccccc1)C(F)(F)F (stereo not drawn)	2.4
SMILES	Artemis inh
CN(CC(=O)N1CCc2ccccc21)S(=O)(=O)c1ccc(Br)s1	1.2
CCSC1=N/C(=C\c2ccc3c(c2)OCO3)C(=O)S1	5.4
O=C1C2C3C=CC(C3=C(c3ccccc3)c3ccccc3)C2C(=O)N1Cc1ccccc1 (stereo not drawn)	-0.4
Cc1[nH]n2c(=O)cc(-c3ccc([N+](=O)[O-])cc3)nc2c1-c1ccccc1	31.9*
CC1(C)Oc2ccc(NC(=O)c3ccco3)cc2O1	9.1
O=S(=O)(c1ccccc1)n1ccc2cccnc21	0.5
Cc1cc(Cl)ccc1OCCCC(=O)NO	63.1*
O=C1C(C=Nc2ccccc2)=C(O)c2ccccc21	3.9
O=C(N/C=N/OCc1ccc(Cl)cc1Cl)NOCc1ncc(C(F)(F)F)cc1Cl	17.7
CC(=O)OCc1c(F)c(F)c(-n2nc(C)cc2C)c(F)c1F	-6.7
Cc1cccc(C)c1NC(=O)/C(=C/c1ccco1)c1ccccc1	0.1
N#Cc1nc(-c2ccc(OCc3ccc(Cl)cc3)cc2)oc1NCCCn1ccnc1	49.2*
CCn1c(SCC(=O)Nc2oc(-c3ccccc3)c(-c3ccccc3)c2C#N)nnc1-c1ccco1	25.9
c1ccc(-c2nc(NCc3ccco3)c3ccccc3n2)nc1	64.4*
CCCOc1ccc(-c2nnc(N)s2)cc1	0.2
COc1ccc2cc(CN(CC3COCCO3)S(=O)(=O)c3ccc(Cl)cc3)c(=O)[nH]c2c1 (stereo not drawn)	-3.8
c1ccc(-c2ccc(-c3cnc4n3CCCCC4)cc2)cc1	-1.8
O=C1CCC([N+](=O)[O-])C(c2cccc(Cl)c2Cl)N1 (stereo not drawn)	-1.2
CCC(c1nnnn1Cc1ccco1)N(CCc1ccccc1)Cc1cc2cc(C)ccc2[nH]c1=O (stereo not drawn)	14.4
CC(=O)NS(=O)(=O)c1cccnc1Nc1ccc(Cl)cc1	-3.6
CCNc1nc(Oc2ccccc2)nc(OC(C)C(=O)OCC)n1 (stereo not drawn)	0.5
O=C1/C(=C\c2ccco2)SC(=S)N1Cc1ccccc1	16.5
COc1ccc(Nc2nc(N3CCCC3)c3ccccc3n2)cc1	33.4*
COc1ccc(-c2nn(-c3ccccc3)cc2C(=O)Nc2nccs2)cc1	47.3*
O=C(c1ccccc1)c1nn(-c2ccccc2)c(=O)cc1C(F)(F)F	-3.9
SMILES	Artemis inh
CCSC1=N/C(=C\c2ccc(-c3ccccc3[N+](=O)[O-])o2)C(=O)S1	34.0*
O=C(c1ccco1)N1CCN(C(=O)c2cc(-c3ccncc3)nc3ccc(Br)cc23)CC1	10.7
COc1ccc(/C=C2\N=C(SC)SC2=O)cc1OC	-1.7
Cc1ccc(N=Nc2c(=O)[nH]n3c(=O)cc(C)[nH]c23)cc1	11.9
COc1ccc(C(=O)NCCCn2ccnc2)cc1	-4.1
Cc1cc(=O)[nH]c(/N=C(\N)Nc2cccc3ccccc23)n1	-2.5
CCc1c(C)nc2cc(-c3ccc(OC)c(OC)c3)nn2c1NCC1CC1	5.0
CCOC(=O)c1c(O)c2ccccc2n(-c2ccccc2)c1=O	5.2
Brc1ccc2nc3c(n2c1)CCCC3	1.7
O=c1cc(-c2ccccc2)nc2nc(-c3ccco3)[nH]n12	35.5*
CCc1nc(C)c(C#N)c2cc(OC)c(OC)cc12	4.0
CCN1CCCC1Cn1cnc2c([nH]c3cccc(Cl)c32)c1=O (stereo not drawn)	5.9
COc1ccc(Br)cc1C(=O)Nc1cc(C)cc(C)c1	5.3
OCc1nn2c(c1Br)NC(c1ccccc1)CC2C(F)(F)F (stereo not drawn)	18.5
COc1ccc(C2(NC(C)=O)CCN(C(=O)c3cccs3)CC2)cc1	-4.1
O=C(COc1ncnc2scc(-c3ccc(Cl)cc3)c12)NCc1ccco1	11.3
CCC(=O)Nc1ccc(C(=O)Nc2ccc3c(c2)OCO3)cc1	36.3*
Cc1cc(C)c(NC(=O)COc2ccccc2C(=O)Nc2ccc3c(c2)oc2ccccc23)c(C)c1	7.8
O=c1cc(-c2ccccc2)nc2nc(CCc3ccccc3)[nH]n12	0.0
Cc1ccccc1Nc1nc(N)nc(CSc2nc3ccccc3c(=O)n2C)n1	11.8
Cc1cc(C)n(-c2nc(Nc3ccccc3C(F)(F)F)nc(-n3nc(C)cc3C)n2)n1	57.0*
CCn1c(NN)nc2sc3c(c2c1=O)CCC3	0.6
c1ccc(-c2cn3nc4c(nc3n2)CCCC4)cc1	33.6*
Cc1csc(Nc2ccccc2C(F)(F)F)n1	-2.7
CCOc1cc(C2/C(=C(/O)c3ccc(OC(C)C)cc3)C(=O)C(=O)N2CCCOC)ccc1O (stereo not drawn)	-1.7
COc1cc(-c2[nH]nc3c2C(c2ccoc2)C(C#N)=C(N)O3)cc(OC)c1OC (stereo not drawn)	6.5

High-throughput results as filed in PubChem.
